{
  "source": "PubChem BioAssay AID1159554",
  "about": "(Broad Institute, 2015)",
  "note": "In all, about 94,000 compounds went through this assay and about 2,100 (2.2%) were called active. This excerpt belongs to a sample that is enriched for actives. A number with no mark means an inactive call. Rule as the data show it: active = activity change below about -80%; inconclusive = no clear call, values can overlap the other calls; inactive = above that.",
  "data": [
    {"assay": "P. falciparum Dd2 growth inhibitors, primary screen, SYBR Green fluorescence, single dose replicates (AID 1159554)", "conditions": "72 h, at 10 µM, hits give low values", "values": [
      {"compound": "COc1cccc(S(=O)(=O)Nc2ccc3c(c2)[C@H]2C[C@H](CC(=O)O)O[C@H](CO)[C@H]2O3)c1", "activity change": "19%"},
      {"compound": "CCCNC(=O)Nc1ccc2c(c1)C(=O)N(C)C[C@@H](OC)[C@@H](C)CN(Cc1ccccn1)[C@@H](C)CO2", "activity change": "-2.2%"},
      {"compound": "O=C(NC1CCC1)[C@H]1[C@H](CO)[C@H]2Cn3c(ccc(-c4ccccc4)c3=O)[C@@H]1N2Cc1cocn1", "activity change": "10.7%"},
      {"compound": "Cn1cnc(S(=O)(=O)NC[C@@H]2CC[C@@H]3[C@@H](CN3Cc3nccs3)O2)c1", "activity change": "28.5%"},
      {"compound": "C[C@@H]1CCCCO[C@@H](CN(C)S(=O)(=O)c2cn(C)cn2)[C@@H](C)CN([C@@H](C)CO)C(=O)c2cc(NC(=O)Nc3ccc(C(F)(F)F)cc3)ccc2O1", "activity change": "-75.5%"},
      {"compound": "CN(C)CC#Cc1ccc([C@@H]2[C@H](CO)N3C(=O)CN(C(=O)Cc4cccnc4)C[C@@H]23)cc1", "activity change": "-85.1% (active)"},
      {"compound": "O=C(c1ccccc1F)N1CC(=O)N2[C@H](CO)[C@H](c3ccc(-c4cccnc4)cc3)[C@H]2C1", "activity change": "-85.7% (active)"},
      {"compound": "O=C(Cc1cccnc1)N1CC(=O)N2[C@@H](CO)[C@H](c3ccc(C#CC4CC4)cc3)[C@@H]2C1", "activity change": "-6.96%"},
      {"compound": "O=C(c1cccnc1)N1CC(=O)N2[C@H](CO)[C@H](c3ccc(-c4cccnc4)cc3)[C@@H]2C1", "activity change": "25.3%"},
      {"compound": "O=C(Cc1cccnc1)N1CC(=O)N2[C@H](CO)[C@H](c3ccc(C#CC4CCCC4)cc3)[C@@H]2C1", "activity change": "-26.7%"},
      {"compound": "O=C(C1CCCC1)N1CC(=O)N2[C@@H](CO)[C@@H](c3ccc(-c4cccnc4)cc3)[C@@H]2C1", "activity change": "-20.4%"},
      {"compound": "O=C(c1ccccc1F)N1CC(=O)N2[C@H](C1)[C@H](c1ccc(-c3ccc(F)cc3)cc1)[C@@H]2CO", "activity change": "-63.7%"},
      {"compound": "O=C(c1ccccc1F)N1CC(=O)N2[C@H](CO)[C@@H](c3ccc(-c4cccnc4)cc3)[C@H]2C1", "activity change": "21.6%"},
      {"compound": "O=C(C1CCCC1)N1CC(=O)N2[C@H](C1)[C@@H](c1ccc(-c3cccnc3)cc1)[C@@H]2CO", "activity change": "-88.2% (active)"},
      {"compound": "C[C@@H]1CN([C@@H](C)CO)C(=O)c2cccc(NC(=O)Nc3cccc4ccccc34)c2O[C@H]1CN(C)S(=O)(=O)c1ccccc1", "activity change": "-19.1%"},
      {"compound": "Cc1noc(C)c1NC(=O)Nc1ccc2c(c1)C(=O)N([C@H](C)CO)C[C@H](C)[C@H](CN(C)Cc1ccc(Oc3ccccc3)cc1)O2", "activity change": "-39.9%"},
      {"compound": "COCC(=O)Nc1ccc2c(c1)OC[C@H](C)N(Cc1ccccc1)C[C@H](C)[C@@H](OC)CN(C)C2=O", "activity change": "-12.2%"},
      {"compound": "COc1cccc(-c2ccc([C@@H]3[C@@H](C#N)N(C(=O)c4ccccn4)[C@H]3CO)cc2)c1", "activity change": "-35.5%"},
      {"compound": "C[C@@H]1CN([C@@H](C)CO)C(=O)c2cccc(NC(=O)Nc3ccc(F)cc3)c2O[C@H]1CN(C)C(=O)Nc1ccc(F)cc1", "activity change": "-7.48%"},
      {"compound": "C[C@@H]1CN([C@@H](C)CO)S(=O)(=O)c2ccc(C#Cc3ccncc3)cc2O[C@@H]1CN(C)S(=O)(=O)c1ccccc1", "activity change": "-55.9%"},
      {"compound": "CCS(=O)(=O)N1[C@H](CO)[C@@H](c2ccccc2)C12CN(C(=O)C1CCC1)C2", "activity change": "35.7%"},
      {"compound": "COc1ccc2c3c(n(C)c2c1)[C@H](CO)N(Cc1ccccc1F)CC31CN(C(=O)C2CCC2)C1", "activity change": "-14.5%"},
      {"compound": "C[C@@H]1CCCCO[C@H](CN(C)C(=O)CCC(F)(F)F)[C@H](C)CN([C@@H](C)CO)C(=O)c2cc(NC(=O)CCCCCC(=O)Nc3ccccc3N)ccc2O1", "activity change": "-41%"},
      {"compound": "Cc1noc(C)c1NC(=O)Nc1ccc2c(c1)CC(=O)N([C@H](C)CO)C[C@@H](C)[C@@H](CN(C)Cc1ccncc1)O2", "activity change": "3.85%"},
      {"compound": "C[C@H](O)C#Cc1ccc2c(c1)O[C@H](CN(C)C(=O)C1CC1)[C@@H](C)CN([C@H](C)CO)S2(=O)=O", "activity change": "46.3%"},
      {"compound": "COc1ccccc1CNC(=O)C[C@H]1CC[C@@H]2[C@H](COC[C@H](O)CN2Cc2ccccc2)O1", "activity change": "6.62%"},
      {"compound": "O=C(Nc1ccc(F)cc1)N1CCCCN2[C@H](CO)[C@H](c3ccc(C#Cc4ccccc4)cc3)[C@H]2C1", "activity change": "-83.4% (active)"},
      {"compound": "COc1ccc(S(=O)(=O)Nc2ccc3c(c2)CC(=O)N([C@@H](C)CO)C[C@@H](C)[C@@H](CN(C)Cc2ccc(C(=O)Nc4ccccc4N)cc2)O3)cc1", "activity change": "-80.3% (active)"},
      {"compound": "CCC(=O)Nc1ccc2c(c1)C(=O)N(C)C[C@H](OC)[C@H](C)CN(C(=O)c1ccccn1)[C@@H](C)CO2", "activity change": "15.8%"},
      {"compound": "COc1ccc(S(=O)(=O)N(C)C[C@H]2OCCCC[C@@H](C)Oc3ccc(NS(=O)(=O)c4ccc(C)cc4)cc3C(=O)N([C@@H](C)CO)C[C@@H]2C)cc1", "activity change": "-36.4%"},
      {"compound": "C/C=C/c1ccccc1[C@@H]1[C@@H](C#N)N(c2nc(CC)cs2)[C@@H]1CO", "activity change": "-18.3%"},
      {"compound": "C[C@@H]1CN([C@@H](C)CO)C(=O)c2c(c3ccccc3n2C)-c2ccccc2CO[C@@H]1CN(C)S(=O)(=O)CC(F)(F)F", "activity change": "20.5%"},
      {"compound": "C[C@@H]1CCCCO[C@@H](CN(C)Cc2ccc(Cl)c(Cl)c2)[C@H](C)CN([C@H](C)CO)C(=O)c2cc(NC(=O)Nc3ccc(F)cc3)ccc2O1", "activity change": "-83% (active)"},
      {"compound": "COCCNC[C@@H]1[C@H](c2ccccc2)[C@H](CO)N1c1nc(C)c(C)s1", "activity change": "-28.1%"},
      {"compound": "O=C(C[C@@H]1CC[C@@H]2[C@H](COC[C@@H](O)CN2Cc2cc(F)cc(F)c2)O1)NCc1cccc(F)c1", "activity change": "-16.3%"},
      {"compound": "O=C(C[C@@H]1CC[C@H]2[C@@H](COC[C@H](O)CN2S(=O)(=O)c2ccccc2)O1)NCCN1CCCC1", "activity change": "-4.83%"},
      {"compound": "COCCNC(=O)C[C@@H]1C[C@@H]2c3cc(NS(=O)(=O)c4ccccc4)ccc3O[C@@H]2[C@H](CO)O1", "activity change": "18.7%"},
      {"compound": "CO[C@@H]1CN(C)C(=O)c2ccc(NS(C)(=O)=O)cc2OC[C@@H](C)N(C(=O)CC2CC2)C[C@@H]1C", "activity change": "16.2%"},
      {"compound": "CO[C@H]1CN(C)C(=O)c2ccc(NC(=O)Nc3ccc4c(c3)OCO4)cc2OC[C@H](C)NC[C@H]1C", "activity change": "0.516%"},
      {"compound": "Cc1ccc(S(=O)(=O)N(C)C[C@@H]2OCCCC[C@@H](C)Oc3ccc(NC(=O)Nc4ccc(C(F)(F)F)cc4)cc3C(=O)N([C@@H](C)CO)C[C@@H]2C)cc1", "activity change": "-86.1% (active)"},
      {"compound": "COCC(=O)Nc1ccc2c(c1)OC[C@H](C)N(C(=O)c1cnccn1)C[C@@H](C)[C@@H](OC)CN(C)C2=O", "activity change": "-61.6%"},
      {"compound": "O=C(CC1CC1)N1CC[C@@H]2[C@@H](CO)Nc3ccc(-c4ccccc4)cc3[C@@H]21", "activity change": "4.83%"},
      {"compound": "COc1ccc2c3c(n(C)c2c1)[C@@H](CO)N(C(C)=O)CC31CCN(Cc2nccs2)CC1", "activity change": "-11.3%"},
      {"compound": "CCCNC(=O)N1[C@H](CO)[C@H](c2ccccc2)[C@H]1CNC(=O)C1CCCCC1", "activity change": "6.57%"},
      {"compound": "Cc1ccc(-c2ccc3c(c2)O[C@@H](CN(C)C(=O)NC(C)C)[C@@H](C)CN([C@H](C)CO)S3(=O)=O)cc1", "activity change": "-34.3%"},
      {"compound": "COCC(=O)N1CC2(C1)[C@@H](c1ccc(-c3cccc(F)c3)cc1)[C@@H](CO)N2C(=O)COC", "activity change": "13.9%"},
      {"compound": "C/C=C/c1ccccc1[C@H]1[C@@H](C#N)N(C(=O)Cc2ccccn2)[C@@H]1CO", "activity change": "1.87%"},
      {"compound": "COc1ccc(S(=O)(=O)N2CCCCN3[C@H](C2)[C@H](c2ccc(C#CCC(C)C)cc2)[C@@H]3CO)cc1", "activity change": "2.68%"},
      {"compound": "C[C@H](CO)N1C[C@H](C)[C@H](CN(C)S(C)(=O)=O)Oc2ncc(C3=CCCC3)cc2C1=O", "activity change": "25.5%"},
      {"compound": "CC(C)NC(=O)N(C)C[C@H]1OCc2ccccc2-c2c(n(C)c3ccccc23)C(=O)N([C@H](C)CO)C[C@@H]1C", "activity change": "32.6%"},
      {"compound": "C[C@@H]1CN([C@@H](C)CO)C(=O)c2cc(NC(=O)CCCN(C)C)ccc2O[C@@H](C)CCCCO[C@H]1CN(C)C(=O)Nc1cccc2ccccc12", "activity change": "-85.2% (active)"},
      {"compound": "COc1ccccc1-c1ccc2c(c1)O[C@H](CN(C)S(=O)(=O)c1ccc(C)cc1)[C@@H](C)CN([C@H](C)CO)S2(=O)=O", "activity change": "-80.6% (active)"},
      {"compound": "CCC(=O)N1C[C@@H](C)[C@H](OC)CN(C)C(=O)c2ccc(NC(=O)C3CCOCC3)cc2OC[C@@H]1C", "activity change": "-9.88%"},
      {"compound": "C[C@@H]1CCCCO[C@H](CN(C)Cc2ccccc2)[C@@H](C)CN([C@@H](C)CO)C(=O)c2cc(NC(=O)Nc3ccc(F)cc3)ccc2O1", "activity change": "-73.3%"},
      {"compound": "C[C@H]1CN([C@@H](C)CO)S(=O)(=O)c2ccc(C#Cc3ccccc3F)cc2O[C@@H]1CN(C)C(=O)c1ccc2c(c1)OCO2", "activity change": "-86.6% (active)"},
      {"compound": "CC(C)C#Cc1ccc([C@H]2[C@@H](CO)N3C(=O)CN(C(=O)Cc4ccccc4)C[C@H]23)cc1", "activity change": "-68.7%"},
      {"compound": "OC[C@H]1[C@@H](c2ccc(/C=C/c3ccccc3)cc2)[C@H]2CN(Cc3cccnc3)CCCCN21", "activity change": "-61.1%"},
      {"compound": "O=C(Nc1ccccc1F)N1CC(=O)N2[C@@H](CO)[C@H](c3ccc(C#CC4CCCC4)cc3)[C@@H]2C1", "activity change": "-8.5%"},
      {"compound": "CO[C@@H]1CN(C)C(=O)c2cc(NC(=O)Nc3ccc(F)cc3)ccc2OC[C@@H](C)NC[C@@H]1C", "activity change": "13.3%"},
      {"compound": "CO[C@@H]1CN(C)C(=O)c2cc(NS(=O)(=O)c3ccccc3)ccc2OC[C@@H](C)N(C(=O)NC(C)C)C[C@@H]1C", "activity change": "20.8%"},
      {"compound": "COc1cccc(CNC(=O)C[C@@H]2CC[C@@H]3[C@H](COc4ccc(NC(C)=O)cc4C(=O)N3C)O2)c1", "activity change": "-0.731%"},
      {"compound": "O=C(NC[C@H]1CC[C@@H]2[C@@H](CN2S(=O)(=O)c2ccccc2F)O1)C1CCCCC1", "activity change": "81.8%"},
      {"compound": "C[C@H]1CN([C@@H](C)CO)S(=O)(=O)c2ccc(-c3cccc(C#N)c3)cc2O[C@H]1CN(C)CC1CC1", "activity change": "-83.2% (active)"},
      {"compound": "COc1ccc(NC(=O)Nc2ccc3c(c2)C(=O)N([C@H](C)CO)C[C@@H](C)[C@H](CN(C)Cc2ccc(Cl)c(Cl)c2)OCCCC[C@@H](C)O3)cc1", "activity change": "-83.8% (active)"},
      {"compound": "COCC(=O)N1CC2(C1)[C@H](c1ccc(-c3cccc(F)c3)cc1)[C@@H](CO)N2C(=O)COC", "activity change": "11.2%"},
      {"compound": "COc1ccc(NC(=O)Nc2ccc3c(c2)C(=O)N([C@H](C)CO)C[C@@H](C)[C@H](CN(C)CC2CCCCC2)OCCCC[C@@H](C)O3)cc1", "activity change": "-85.2% (active)"}
    ]}
  ]
}
